Sampled rows, rich in hits. Any-hit rate of the full collection: about 4.6%.
TRb-SRC2 inh: inhibitors of human thyroid hormone receptor beta-SRC2 interaction; TRbeta-SRC2 peptide binding, fluorescence polarization; receptor liganded with 1 µM T3; Potency, µM (doses to about 106 µM), without a hit: top-dose activity change, negative = inhibition, most hits filed as inhibitors; 0.065% of 280,000 active;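 further: potency means the concentration at half of the fitted maximal effect; plate controls were bound peptide for no effect and peptide without receptor for full effect; nearly all actives have a fitted effect of over 50% in size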
Target sequence (P10828 whole entry, looked up): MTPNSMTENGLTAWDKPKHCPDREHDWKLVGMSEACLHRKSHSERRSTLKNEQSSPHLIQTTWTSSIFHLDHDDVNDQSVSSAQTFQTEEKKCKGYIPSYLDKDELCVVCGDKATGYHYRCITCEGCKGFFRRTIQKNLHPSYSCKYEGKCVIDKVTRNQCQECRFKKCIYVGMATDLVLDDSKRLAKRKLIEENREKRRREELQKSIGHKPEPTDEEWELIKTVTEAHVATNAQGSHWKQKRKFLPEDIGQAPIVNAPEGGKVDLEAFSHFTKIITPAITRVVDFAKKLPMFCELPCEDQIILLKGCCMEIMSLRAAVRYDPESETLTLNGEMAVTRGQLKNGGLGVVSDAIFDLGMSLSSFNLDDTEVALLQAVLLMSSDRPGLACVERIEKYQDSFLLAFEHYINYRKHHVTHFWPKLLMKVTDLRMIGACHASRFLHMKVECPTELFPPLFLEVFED
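Fluorescence polarization of 20 nM Texas Red SRC2 peptide (20-aa NR interaction domain) bound to 0.6 uM human TRb ligand-binding domain, with 1 uM T3, after 5 hr at ambient temperature; inhibition seen as decreased polarization.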
Tau fibril FP: blocks human tau fibril formation measured by polarization. K18 P301L tau heparin fibrillization, Alexa594 FP, 6 h. Potency, µM (titrated, usually from 57.7 µM), for inactives: top-dose activity, negative = inhibition, most hits filed as inhibitors. 0.39% of 280,000 active; further: potency means the concentration at half of the fitted maximal effect; nearly all actives have a fitted effect of over 55% in size
Target sequence (P10636 561-689 P618L limits assumed): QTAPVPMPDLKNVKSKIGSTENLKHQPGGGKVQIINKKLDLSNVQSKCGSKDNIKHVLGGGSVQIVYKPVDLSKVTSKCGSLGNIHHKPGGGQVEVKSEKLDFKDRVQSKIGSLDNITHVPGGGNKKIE
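Human tau K18 […] P301L fragment, 15 uM unlabeled plus 0.24 uM Alexa 594-labeled tau (final), with compound and 20 uM heparin in 100 mM sodium acetate pH 7; 6 hr at 37 C, then Alexa 594 FP read.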
TexasRed fluor: alters Texas Red total fluorescence, flagging assay interference; Potency, µM (top dose mostly 106 µM), for inactives: at the top dose fluorescence change, negative = quenching; 0.29% of 280,000 active; TRb/SRC2 Texas Red total fluorescence interference; active means well fitted curve in either direction with a large enough effect; inconclusive means small, poorly fitted or top-dose-only effect; further: potency means the concentration at half of the fitted maximal effect
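Human TRβ ligand-binding domain (0.6 uM) and Texas Red SRC2 peptide (20 nM) in Tris buffer with 1 uM T3 and 5% DMSO were incubated with pinned compound for 5 hr at ambient temperature. Total fluorescence was computed as S + 2P (555/632 nm).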
Tau fluor cs: counter-screen for tau fibril formation inhibitors; tau K18 P301L Alexa594 fluorescence, heparin fibrillization; Potency, µM (doses to about 57.7 µM), inactives show at the top dose activity change, negative = decrease; 0.93% of 280,000 active; further: potency means the concentration at half of the fitted maximal effect; nearly all actives have a fitted effect of over 55% in size
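Human K18 P301L tau (15 uM unlabeled plus 0.24 uM Alexa 594-labeled, final) in 100 mM sodium acetate pH 7 was mixed with compound and 20 uM heparin and incubated 6 hr at 37 C.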
PNC inhibitor: inhibitors of perinucleolar compartment assembly | activity change (PNC), negative = inhibition, % at 10 µM | PC3M PTB-GFP, PNC prevalence imaging, 16 h; active compounds read low | AID 2417 | 3.1% of 140,000 active;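 active means readout at or below -70, meaning at least 70% loss of cells showing the perinucleolar compartment, a nuclear body marking cancer cells; inconclusive means readout between -30 and a set limit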;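 further: plate controls were DMSO wells for no effect and camptothecin positive control wells for full effect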
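PC3M cells stably expressing PTB-GFP, 750–1000 cells/well, treated 16 h at 37 °C with compound (23 nl of library stock), in duplicate. After paraformaldehyde fixation and Hoechst stain, imaged at 20x; PNC prevalence scored by image analysis.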
Tau fibril ThT: tau fibrillization inhibition (ThT binding); P10636; recombinant tau K18 P301L (four-repeat tau fragment), heparin-induced fibrillization, ThT fluorescence; Potency, µM (titrated, usually from 57.4 µM), inactives show at the highest dose activity, negative = inhibition, actives largely listed as inhibitors; 2.1% of 270,000 active; AID 1460; further: potency means the concentration at half of the fitted maximal effect; nearly all actives have a fitted effect of over 55% in size
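Recombinant human tau K18 fragment […] carrying P301L, 15 uM unlabeled plus 0.24 uM Alexa 594-labeled, was fibrillized with 20 uM heparin in 100 mM sodium acetate pH 7 for 6 hr at 37 C; 30 uM ThT fluorescence read after 1 hr.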
* = called active by the depositor; ? = inconclusive; . = not tested or not shown; [ ] = another dose, or the depositor's remark. Unless noted, the call rests on the fitted dose curve; in most records, active means well fitted curve in the direction sought with a large enough effect; inconclusive means small, poorly fitted or top-dose-only effect, or another doubt; inactive means no such curve, though single readings can be large; an effect the other way counts as inactive or inconclusive. Unless noted, on the % scale 0 is the no-effect control and ±100 the full control effect.

SMILES	TRb-SRC2 inh	Tau fibril FP	TexasRed fluor	Tau fluor cs	PNC inhibitor	Tau fibril ThT
COc1ccc(C(=O)N2CCCCC2)cc1S(=O)(=O)Nc1ccccc1	2.1%	?	-3.1%	-4.7%	-29.5	-1.9%
O=[N+]([O-])c1ccc(O)c(C=Nc2ccc3nc(-c4ccccc4)[nH]c3c2)c1	-12.0%	10.8%	-4.3%	-28.6%	34.9	?
CCCOC(=O)c1ccc(NC(=O)/C=C/c2cccs2)cc1	-3.4%	?	-0.6%	14.1µM*[quencher]	51.7	3.5%
Cc1ccc(NC(=O)c2oc3ccc(S(=O)(=O)N4CCC5(CC4)OCCO5)cc3c2C)cc1C	-7.0%	-18.5%	0.2%	-28.1%	26.7	-11.8%
O=C1CCCC(=O)N1c1ccc(N2CCN(c3ccccc3)CC2)c([N+](=O)[O-])c1	2.3%	2.7%	-1.0%	-6.1%	?	?
COC(=O)c1ccc(-n2c(C)nc(=O)c(-c3ccccc3)c2C)cc1	3.5%	-3.8%	1.3%	-9.9%	-12.0	-18.8%
CCc1nn(CC(=O)Nc2c(C)cc(C)cc2C)c(=O)c2cc3sccc3n12	0.7%	7.8%	0.282µM*[quencher]	8.8%	.	8.4%
Cc1cc(N2CCN(C)CC2)nc2ccc(NC(=O)Nc3ccc(F)cc3F)cc12	-6.1%	?	-4.4%	15.8µM*[quencher]	.	?
COc1ccc(N(C)C(=O)c2cc(S(=O)(=O)N3CCc4ccccc43)cn2C)c(OC)c1	-19.7%	13.3%	0.0158µM*[quencher]	?	.	-13.6%
Cc1nc2ccccc2n1S(=O)(=O)N(C)C	-3.3%	5.5%	-0.2%	-2.6%	?	-3.5%
COC(=O)c1ccc(Nc2nc(-c3ccccc3Cl)nc3ccccc23)cc1	11.2%	12.6µM*	-3.5%	?	.	10.7%
CCOc1ccc(/C=C2\SC(=S)N(NS(=O)(=O)c3ccccc3)C2=O)cc1OC	4.2%	7.5%	-3.7%	-6.1%	.	14.1µM*
CC(CCc1ccccc1)NC(=O)c1ccc(NC(=O)c2cccc(Br)c2)cc1 (stereo not given)	-2.9%	?	-1.6%	?	-113.4*	8.8%
COc1cc(-c2nc(-c3ccccc3)c(-c3cccs3)[nH]2)cc(OC)c1OC	-4.6%	?	0.0%	?	?	-21.0%
CN(C)S(=O)(=O)c1cccc(NC(=O)COC(=O)c2cccc(S(=O)(=O)N3CCc4ccccc4C3)c2)c1	2.4%[53 µM]	?	-1.5%[53 µM]	-28.4%	-85.5*	12.0%
[O-][n+]1onc2c1CCC(=N/O)/C2=N\Nc1ccccc1	-5.9%	?	?	?	.	14.1µM*
O=C(Nc1ccccc1)N1N=C(c2cccs2)CC1c1cccs1 (stereo not given)	-0.4%	-4.3%	0.6%	-16.3%	-101.7*	-1.4%
CCc1nc(Nc2ccc(OC)c(OC)c2)c2nnn(Cc3ccccc3Cl)c2n1	-7.6%	4.8%	-2.5%	?	-118.9*	-10.0%
C=CCn1c(-c2cc(-c3ccccc3)sc2N)n[nH]c1=S	-2.9%	16.4%	2.0%	?	.	?
COc1ccc(NC(=O)N2c3ccc(OC)cc3C(C)=CC2(C)C)cc1	-14.1%	?	4.7%	?	52.6	31.6µM*
CN1C(=O)Cc2cc(S(=O)(=O)NCc3cccs3)ccc21	2.3%	5.7%	1.5%	-6.3%	.	-8.7%
COc1ccc(NC(=O)C(=O)NNC(=O)c2cccs2)cc1	-4.5%	-10.1%	-2.6%	-7.0%	-93.5*	?
OC(COc1ccccc1)Cn1c2ccccc2c2ccccc21 (stereo not given)	4.5%	?	1.1%	?	6.5	-10.6%
CCN1CNC(=S)N(CCc2ccccc2)C1	2.5%	0.1%	-16.2%	4.6%	?	3.4%
Nc1n[nH]c(C2CC2)c1N=Nc1ccc(Cl)c(Cl)c1	-1.5%	?	-6.0%	12.6µM*[quencher]	.	12.6µM*
O=C(Nc1ccc2nc(-c3ccco3)c(-c3ccco3)nc2c1)N1CCCCCC1	10.9%	14.1µM*	22.4µM*[quencher]	8.91µM*[quencher]	?	7.08µM*

Screens from PubChem.
